# Screens as filed in PubChem BioAssay.
# Epigenetic mod: epigenetic GFP locus derepression in mouse cells; mouse C127i GFP locus derepression, cytometry, 30 h; Potency, µM (top dose mostly 46.1 µM), for inactives: at the highest dose GFP derepression (activation); 0.09% of 68,000 active; note: % of control where 0% means no effect
#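 Murine C127i mammary cells carrying a silenced, stably integrated CMV-driven GFP reporter were treated with compound for 30 hours at 37 C. After PBS washes, GFP-positive cells were counted by laser-scanning microplate cytometry.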
# UbGFP stabilizer: inhibits proteasome, raising ubiquitin-GFP reporter fluorescence; Ubiquitin-GFP reporter cells, proteasome inhibition, GFP fluorescence; response scale: untreated = 0%, 10 µM MG-132 = 100%; Potency, µM (top dose mostly 45.9 µM), inactives show top-dose activation (GFP accumulation), actives largely listed as activators; 67,000 tested, under 10 active; AID 526; active = well fitted activation curve with a large enough effect, not every such curve was filed as active; inconclusive = small, poorly fitted or top-dose-only effect, or another doubt; inactive = no such curve, though single readings can be large or run the other way; note: potency is the fitted concentration of half-maximal effect
#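 GFP accumulation read-out: laser plate cytometry counting ubiquitin(G76V)-GFP-expressing U2OS cells after 4 hr compound exposure at 37 °C. Titrations spanned 46 uM to 2.9 nM; 0% = basal, 100% = 10 uM MG-132; concentration-response curves fitted.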
# Imprint erasure: induces erasure of genomic imprints in mouse ES cells. mouse ES Peg3-LacZ reporter, beta-gal luminescence, 40 h. Potency, µM (doses to about 60.7 µM), for the others: at the top dose activity change, positive = activation, usual class: activators. 0.02% of 110,000 active. AID 1948; note: potency is the fitted concentration of half-maximal effect
#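 Readout: BetaGlo luminescence (5 min, room temp) for LacZ from the normally silent maternal Peg3 allele in female Peg3LacZ-Neo ES cells. Cells 300/well, 40 h, 37C, 5% CO2. Data normalized per plate to negative controls.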
# HBB splicing: hemoglobin beta splicing modulation. HBB splicing reporter cell assay, activation; EGFP reporter with mutant IVS2-654 intron; response scale: normalised to 500 nM splice-correcting PNA. Potency, µM (top dose mostly 46.1 µM), for inactives: at the highest dose activation, hits mostly activators. 0.06% of 65,000 active. AID 925; note: potency is the fitted concentration of half-maximal effect; 0% is about no effect
#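 Compounds were applied for 2 days to HeLa EGFP-654 cells, 500/well in Optimem with 2% FCS. The reporter's EGFP is disrupted by mis-splicing of beta-globin intron IVS2-654. Readout: summed well GFP fluorescence from 488 nm laser scanning; reference was 500 nM antisense […] 654 PNA.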
# p53ts 39C tox: kills p53ts cells at the nonpermissive temperature. H1299-p53A138V viability at 39C, ATP luminescence, 24 h. Potency, µM (series often up to 46.1 µM), inactives show at the top dose activity change, negative = cell killing, actives largely listed as cytotoxic. 1.5% of 130,000 active. AID 902; note: potency is the fitted concentration of half-maximal effect; % is set by controls: 0 for no effect and ±100 for the full control effect; nearly all actives have a fitted effect of over 55% in size
# p53ts 32C kill: kills p53ts cells at the permissive temperature; H1299-p53A138V at 32C, ATP luminescence viability, 24 h; Potency, µM (series often up to 46.1 µM), inactives show at the top dose activity change, negative = cytotoxicity, most hits filed as cytotoxic; 0.93% of 130,000 active; AID 924;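 note: potency is the fitted concentration of half-maximal effect; 0% = DMSO and -100% = full killing by reference compound; nearly all actives have a fitted effect of over 55% in size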
#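 ATP-content luminescence (ATPlite) read-out after 24 h compound exposure at 32C in H1299-p53A138V cells (600/well). Tested up to 46 uM. Normalized to DMSO (0%) and 100 uM tamoxifen (100% killing); Hill-fit AC50.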
# * hit, by the source's call; ? = inconclusive; · = no result shown; ! = not active in a repeat; [ ] = remark or other dose. Rows were chosen to be rich in hits. Some 1.6% of all compounds tested hit in one or more screens of this group. Unless noted, calls come from the whole dose curve; as a rule, active = well fitted curve in the direction sought with a large enough effect; inconclusive = small, poorly fitted or top-dose-only effect, or another doubt; inactive = no such curve, though single readings can be large; an effect the other way counts as inactive or inconclusive.
SMILES,Epigenetic mod,UbGFP stabilizer,Imprint erasure,HBB splicing,p53ts 39C tox,p53ts 32C kill
CC[n+]1c(-c2ccccc2)c2cc(N)ccc2c2ccc(N)cc21,·,·,-63.1%,-1.0%,2.51µM*,3.98µM*!
COc1ccc(CCN2CCC(CNC(=O)c3cnn(-c4ccc(C)cc4)c3C3CCN(C(=O)OC(C)(C)C)CC3)CC2)cc1,·,·,-10.2%[10.9 µM],·,?,?
CCn1nc(-c2cccs2)nc2c(=O)n(C)c(=O)nc1-2,4.0%,0.2%,-93.6%,-0.4%[57.5 µM],3.98µM*,2µM*
CN1CC[C@]2(C)c3cc(O)ccc3N(C)[C@@H]12,4.5%[9.22 µM],-2.6%,-4.9%[16.8 µM],-0.3%[20.6 µM],25.1µM*,20µM*
C[C@@H](Cc1ccc2c(c1)OC(C(=O)O)(C(=O)O)O2)NC[C@H](O)c1cccc(Cl)c1,-0.2%,-3.3%,·,1.8%,10.7%,-8.9%
CC1CC[C@@]2(OC1)OC1C(O)C3C4CC[C@H]5CC(O[C@@H]6O[C@@H](CO)[C@H](OC7OC(CO)C(O)C(OC8OCC(O)C(O)[C@H]8O)[C@@H]7O[C@@H]7OC(CO)[C@H](O)[C@@H](O[C@@H]8OC(CO)C(O)C(O)C8O)C7O)C(O)C6O)C(O)C[C@]5(C)C4CC[C@]3(C)C1C2C (some centres undefined),·,·,-36.7%,·,6.31µM*,6.31µM*
C[C@H]1C2C=C[C@H]1[C@@H](C(=O)O)[C@@H]2c1c2ccc(=O)c(O)c-2oc2c(O)c(O)ccc12,·,·,-15.2%[10.9 µM],·,·,·
CCN1C[C@]2(C)CC[C@@H](O)[C@]34[C@@H]5CC6[C@@H](OC)C[C@@](O)([C@H]5[C@@H]6O)[C@@H](C[C@@H]23)[C@H]14,0.0%,0.3%,·,0.2%,12.0%,-5.4%
CC(C)CCCC1(C)C=Cc2c(O)c3c(c(CCC(C)C)c2O1)OC12C(CC4CC1C(C)(C)OC2(CCC(C)C(=O)O)C4O)C3=O (centres undefined),·,·,?,·,?,24.9%
